GPT2 inh: Primary qHTS assay for inhibitors of Glutamate pyruvate transaminase 2 (GPT2). Alanine aminotransferase 2 (Homo sapiens), Q8TD30. Recombinant GPT2, coupled pyruvate oxidase/HRP Amplex Red fluorescence. Potency, µM (series often up to 57.7 µM), hits mostly inhibitors. hit rate 0.25% among 100,000. AID 1671188, 2021; note: nearly all actives have a fitted effect of over 60% in size
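Fluorescence read-out: pyruvate from GPT2 turnover coupled to pyruvate oxidase, HRP and Amplex Red (0.2mM ThPP, 0.2U/mL PO and HRP, 50uM Amplex final). Substrates 250uM a-KG, 2mM L-alanine; enzyme 10ng/uL; 30 min RT.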
HEK293 tox: Cytotoxic Profiling in HEK 293 Cell Line of Diverse Libraries Using Quantitative High-Throughput Screening. HEK 293 viability, ATP luminescence (CellTiter-Glo), 48-72 h. Potency, µM (titrated, usually from 115 µM), hits mostly inhibitors. hit rate 6.6% among 94,000. AID 1345083, 2018; note: nearly all actives have a fitted effect of over 60% in size
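ATP-coupled CellTiter-Glo luminescence served as viability read-out, recorded 10 min after reagent addition at room temperature. HEK 293 cells, 250 cells/well, had been incubated with pintool-transferred compound for 48 or 72 hr at 37 degree Celsius.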
FLuc inh: Firefly luciferase inhibition profiling of diverse chemical library using quantitative high-throughput screening. Luciferin 4-monooxygenase (Photinus pyralis), P08659. purified P. pyralis luciferase, luminescence, biochemical. Potency, µM (series often up to 115 µM), most hits filed as inhibitors. hit rate 2.5% among 76,000. AID 1347043, 2019; note: nearly all actives have a fitted effect of over 65% in size
Target sequence (P08659 whole entry, looked up): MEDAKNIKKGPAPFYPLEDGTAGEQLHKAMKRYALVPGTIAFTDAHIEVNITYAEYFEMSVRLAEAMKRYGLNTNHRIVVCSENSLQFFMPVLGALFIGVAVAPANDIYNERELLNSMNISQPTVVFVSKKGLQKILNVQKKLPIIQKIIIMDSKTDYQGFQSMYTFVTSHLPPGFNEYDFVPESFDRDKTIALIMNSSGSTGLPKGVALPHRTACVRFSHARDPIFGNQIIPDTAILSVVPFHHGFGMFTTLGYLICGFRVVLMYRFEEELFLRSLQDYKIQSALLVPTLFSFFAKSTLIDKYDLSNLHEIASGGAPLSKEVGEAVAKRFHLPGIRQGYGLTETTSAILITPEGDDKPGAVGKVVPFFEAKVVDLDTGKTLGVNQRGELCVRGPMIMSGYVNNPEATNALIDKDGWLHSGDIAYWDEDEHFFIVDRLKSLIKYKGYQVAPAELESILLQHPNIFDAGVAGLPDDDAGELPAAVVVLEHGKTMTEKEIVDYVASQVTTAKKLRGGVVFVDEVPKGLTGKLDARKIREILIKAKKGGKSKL
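Purified 10nM P. pyralis luciferase with 10uM D-luciferin and 10uM ATP in 50mM Tris acetate pH 7.5, 10mM Mg acetate, 0.01% Tween-20, 0.05% BSA. qHTS titration; luminescence read by CCD imager.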
NIH3T3 tox: Cytotoxic Profiling in NIH 3T3 Cell Line of Diverse Libraries Using Quantitative High-Throughput Screening; Potency, µM (titrated, usually from 96.7 µM), most hits filed as inhibitors; hit rate 4.3% among 94,000; NIH 3T3 viability, CellTiter-Glo ATP luminescence, 48-72 h; AID 1345082, 2018; note: nearly all actives have a fitted effect of over 55% in size
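First NIH 3T3 cells are plated at 400 cells/well; next compound is pinned in; then plates incubate 48 or 72 hr at 37 °C; finally CellTiter-Glo is added and luminescence read after 10 min.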
hNpr1 antagonist: Natriuretic polypeptide receptor (hNpr1) antagonism - Primary qHTS | hit rate 1.6% among 76,000 | HEK293 hNpr1 GloSensor cGMP, ANP-stimulated luminescence | Potency, µM (highest dose often 46.3 µM), usual class: inhibitors; calls by dose curve; note: nearly all actives have a fitted effect of over 60% in size
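Compound pre-incubated 30 min at room temperature on GloSensor-loaded HEK293 cells stably carrying hNpr1 and the pGS-40F cGMP biosensor. Stimulation uses hNppA at 0.1 nM final; luminescence is taken at baseline and 20 min post-agonist.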
A number is an active result; i = inactive; ? = inconclusive; nt = no result shown; ! = a repeat was not active. Rows were chosen to be rich in hits. Some 10% of all compounds tested hit in one or more screens of this group. Unless noted, calls come from the whole dose curve; as a rule, active = well fitted curve in the direction sought with a large enough effect; inconclusive = small, poorly fitted or top-dose-only effect, or another doubt; inactive = no such curve, though single readings can be large; an effect the other way counts as inactive or inconclusive.

SMILES	GPT2 inh	HEK293 tox	FLuc inh	NIH3T3 tox	hNpr1 antagonist
COc1ccccc1C(=O)N1CCC(n2c(=O)[nH]c3ccccc32)CC1	i	i	nt	i	nt
O=C(c1ccc(C(F)(F)F)cc1)N1CCN2C(=O)N(C3CCOCC3)C[C@H]2C1	i	i	i	i	i
COC[C@@H]1[C@H](NC(=O)c2cnc(-c3cccnc3)nc2C)[C@@H]2CCO[C@H]12	i	i	i	i	i
Cn1ncc2c(C(=O)NCCCl)cc(-c3ccccc3C(F)(F)F)nc21	nt	i	nt	i	nt
O=C(C[C@@H]1CCNC[C@@H]1Cc1cc(CN2CCCCC2)on1)N1CCN(c2ccccc2)CC1	i	?	i	?	i
CC1CC(O)/C=C/C(O)C(O)CC(=O)Cc2c(Cl)c(O)cc(O)c2C(=O)O1 (stereo not drawn)	i	nt	nt	nt	nt
O=C1NCc2ccccc2CC12CCN(Cc1ccc(F)cc1)C2 (stereo not drawn)	i	?	nt	i	nt
O=C(CN1C(=O)NC(c2ccc(Cl)cc2)C2=C1COC2=O)NCCc1ccc(Cl)cc1 (stereo not drawn)	?	44.7µM	i	?	i
O=C(NCCc1ccccc1)C1CCCN(c2nccc(Nc3ccccc3F)n2)C1 (stereo not drawn)	i	?	nt	22.4µM	nt
COc1ccccc1Nc1ccnc(N2CCCC(C(=O)NCc3cccs3)C2)n1 (stereo not drawn)	i	?	nt	31.6µM	nt
Cc1noc(C)c1-c1cc2cc(CO)oc2c(-c2ccc(F)c(Cl)c2)n1	i	50.1µM	i	22.4µM	i
CC1(c2ccccc2)N(Cc2cccnc2)C(=O)OC12CCN(C(=O)C1CCC1)CC2 (stereo not drawn)	i	i	i	17.8µM	i
C[S+](=O)([O-])N1CCCC(c2nn(-c3ccc(F)cc3)c(=O)[nH]2)C1 (stereo not drawn)	i	i	i	i	i
O=C(NC1CC1)c1nc(-c2ccc(F)cc2)c2ccccn12	i	89µM!	i	?	i
O=C(NCCc1ccccc1F)c1nc2sccn2c1-c1ccc(C(F)(F)F)cc1	?	25.1µM	nt	28.2µM	nt
COCCN1CC2(CCOC2)N(C2CCN(C(=O)CCC3CCCC3)CC2)C1=O (stereo not drawn)	i	i	nt	?	nt
COc1cccc(C(=O)N2CCC3(CC2)Cc2ccccc2NC3=O)c1	i	44.7µM	i	35.5µM	i
CN(Cc1ccccc1)C(=O)[C@@H]1C[C@@H](c2ccc(F)cc2)N([S+](=O)([O-])c2ccccc2)C1	i	?	i	?	i
COc1cccc(-c2cccc(C(=O)N3CCN(C(=O)C4CCCC4)CC3)c2)c1	i	?	nt	?	nt
Cn1cc(CN2CCC(C(O)c3cccnc3)CC2)c(-c2ccc(C3CCCCC3)cc2)n1 (stereo not drawn)	i	79.4µM	i	79.4µM	i
CCN(Cc1ccccc1)c1ncncc1-c1nc(-c2ccccc2)no1	i	79µM	i	?	i
O=C(CCC[C@@H]1[C@H]2CCCN3CCC[C@@H](CN1C(=O)c1cccnc1)[C@@H]23)NC1CCCCC1	i	i	i	i	i
COc1ccc(-c2noc([C@@H]3C[C@@H](O)CN3Cc3ccccn3)n2)cc1	i	?	?	35.5µM	?
Cc1cc(C)c(CNC(=O)c2nc(-c3cccc(C(F)(F)F)c3)cc3[nH]ccc23)c(=O)[nH]1	?	39.8µM	i	?	i
Cc1ccc(CN2CCC3(CCCO3)CCC2=O)c2ccccc12 (stereo not drawn)	i	?	i	i	i
SMILES	GPT2 inh	HEK293 tox	FLuc inh	NIH3T3 tox	hNpr1 antagonist
O=C(NC1CCN(c2cc(-c3ccc(Cl)cc3)[nH]n2)CC1)c1cccc(F)c1	i	?	i	i	i
O=C(NCCc1ccc(F)cc1)C1CCCN(c2nccc(Nc3ccccc3F)n2)C1 (stereo not drawn)	i	?	nt	28.2µM	nt
COC(=O)[C@@H]1Cc2c([nH]c3ccccc23)[C@H]2C[C@@H](NCCCn3ccnc3)C[C@@H](c3ccccc3)N21	i	?	i	20µM	i
CC(C)c1nc2c(c(-c3ccc(Cl)cc3)n1)CCN(Cc1ccccc1)CC2	i	?	nt	i	nt
O=C(NC1CCCC1)C1CCCCN1Cc1ccc(-c2cccs2)cc1 (stereo not drawn)	i	31.6µM	nt	39.8µM	nt
CNC(=O)N1CCCCC1c1nc(CCOCC2CCOCC2)no1 (stereo not drawn)	i	i	nt	i	nt
O=C(NC1CCN(Cc2cccc(-c3ccc(F)c(F)c3)c2)CC1)c1ccccc1F	i	79µM	nt	?	nt
COc1cccc2c1OCCCN(Cc1nnc(-c3ccccc3)o1)C2	i	?	i	i	i
COc1ccccc1N1CCCc2ncc(C(=O)N3CCC[C@@H]3c3ccc(F)cc3)cc21	i	?	i	89µM	i
COc1ccc(F)cc1-c1cccc(C(=O)NCCNC(=O)N(C)C)c1	i	?	nt	?	nt
Cc1csc(NC(=O)[C@@H]2C[C@H](c3cccc(C(F)(F)F)c3)N(Cc3cnn(C)c3)C2)n1	i	?	i	28µM	i
CN1CCN(C(=O)C[C@@H]2CCNC[C@@H]2Cc2cc(-c3ccc(C(C)(C)C)cc3)on2)CC1	i	?	i	79.4µM	i
CNc1ccc(-c2noc([C@@H]3CCCN3Cc3cccc(OC)c3)n2)cn1	i	i	?	i	i
FC(F)(F)c1cc(Nc2cnc3ccc(N4CCOCC4)nn23)ccc1Cl	?	79.4µM	i	?	?
Cc1ccc(-n2nc(C)c([C@H]3C=C[C@@H](OC(=O)Nc4ccc(C(C)C)cc4)C3)c2C)cc1Cl	i	28.2µM	i	?	i
Cc1cccc(-c2cccc(CN3CCC(NC(=O)Nc4ccc(Cl)cc4)CC3)c2)c1	i	6.3µM	nt	11µM	nt
CCCNC(=O)c1coc(COc2ccc3c(c2)C(c2ccc(C)cc2)N(C(=O)C2CC2)CC3)n1 (stereo not drawn)	i	?	i	?	i
Cc1ccnc(N2CCN(C3CCC4(CCNCC4)CC3)CC2)c1	i	45µM	i	?	i
O=C(c1ccsc1)N1CCC2(CC1)NC(=O)N(Cc1ccccc1)C2=O	i	i	i	?	i
CCc1ccc(NC(=O)C2CCc3nc(N4CCN(C(=O)C(C)C)CC4)sc3C2)cc1 (stereo not drawn)	i	?	i	i	i
O=C(Nc1cc(-c2ccccn2)nn1-c1ccccc1)c1ccccc1F	i	?	nt	i	nt
COc1ccc(-c2cc(C[C@@H]3C[C@H](NC(=O)c4ccccc4)C3(C)C)no2)cc1	i	?	i	?	?
